The panel holds about 83,000 compounds, 20% with a hit somewhere; the sample as a whole holds those more often.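 Negative percent growth values reflect cell death: -40 means 40% of the cells present at the start died, and -100 means all died.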
Experiments:
Assay in all cases: NCI-60 one-dose screen, 48 h (100 = growth as untreated, 0 = no growth, -100 = all killed)
Conditions in all cases: 10 µM unless noted; active means growth percent below 10; inactive means the rest
NCI-H23 lung = system: NCI-H23 lung
NCI-H226 lung = system: NCI-H226 lung
NCI-H322M lung = system: NCI-H322M lung
HOP-62 NSCLC = system: HOP-62 NSCLC
NCI-H460 lung = system: NCI-H460 lung
HOP-92 NSCLC = system: HOP-92 NSCLC
A549/ATCC NSCLC = system: A549/ATCC NSCLC
786-0 renal = system: 786-0 renal
COLO 205 colon = system: COLO 205 colon
NCI-H522 lung = system: NCI-H522 lung

Measured: growth

Nc1nnc2cc(F)ccc2n1
inactive: NCI-H23 lung 90.6% | NCI-H226 lung 96.3% | NCI-H322M lung 106% | HOP-62 NSCLC 101% | NCI-H460 lung 107% | HOP-92 NSCLC 85.2% | A549/ATCC NSCLC 113% | 786-0 renal 105% | COLO 205 colon 134%

Cc1[nH]n(-c2ccccc2)c(=O)c1C=NC(=S)C(N)=S
inactive: NCI-H23 lung 98.1% | NCI-H226 lung 99.7% | NCI-H322M lung 110% | HOP-62 NSCLC 104% | NCI-H460 lung 107% | HOP-92 NSCLC 84% | A549/ATCC NSCLC 93.6% | 786-0 renal 104% | COLO 205 colon 106%

CCC(C)c1c(N)n(S(=O)(=O)c2ccc(C)cc2)oc1=O (configuration not stated)
inactive: NCI-H23 lung 108% | NCI-H226 lung 111% | NCI-H322M lung 123% | HOP-62 NSCLC 112% | NCI-H460 lung 105% | HOP-92 NSCLC 105% | A549/ATCC NSCLC 108% | 786-0 renal 119% | COLO 205 colon 124%

Cc1cc(CC(=O)NCCO)n(CCO)c(=O)c1
inactive: NCI-H23 lung 101% | NCI-H226 lung 105% | NCI-H322M lung 103% | HOP-62 NSCLC 91% | HOP-92 NSCLC 115% | NCI-H522 lung 93.8% | A549/ATCC NSCLC 94.1% | 786-0 renal 108%

Cc1ccc(N)c(S(=O)(=O)O)c1
inactive: NCI-H23 lung 98.6% | NCI-H226 lung 103% | NCI-H322M lung 93.8% | HOP-62 NSCLC 85.8% | NCI-H460 lung 104% | HOP-92 NSCLC 112% | A549/ATCC NSCLC 125% | 786-0 renal 101% | COLO 205 colon 106%

Cc1cc(=O)n(Nc2ccccc2)c(O)c1C#N
inactive: NCI-H23 lung 97.4% | NCI-H226 lung 94% | NCI-H322M lung 92.4% | HOP-62 NSCLC 86% | HOP-92 NSCLC 102% | NCI-H522 lung 100% | A549/ATCC NSCLC 106% | 786-0 renal 101% | COLO 205 colon 104%

Cn1c(=O)c2nc3c(=O)n(C)c(=O)n(C)c3nc2n(C)c1=O
inactive: NCI-H23 lung 95.1% | NCI-H226 lung 107% | NCI-H322M lung 101% | HOP-62 NSCLC 93% | NCI-H460 lung 102% | HOP-92 NSCLC 127% | A549/ATCC NSCLC 126% | 786-0 renal 91.2% | COLO 205 colon 126%

Cc1ccc(S(=O)(=O)CCCl)cc1
inactive: NCI-H23 lung 102% | NCI-H226 lung 108% | NCI-H322M lung 128% | HOP-62 NSCLC 112% | NCI-H460 lung 105% | HOP-92 NSCLC 76.1% | A549/ATCC NSCLC 89.5% | 786-0 renal 108% | COLO 205 colon 120%

COc1cc(OC)c2cc(C(=O)c3ccc(C#N)cc3)c(=O)oc2c1
inactive: NCI-H23 lung 96.9% | NCI-H226 lung 92.2% | NCI-H322M lung 92.3% | HOP-62 NSCLC 88.6% | NCI-H460 lung 107% | HOP-92 NSCLC 107% | A549/ATCC NSCLC 99% | 786-0 renal 84% | COLO 205 colon 117%

O=C(O)CSCC(=O)Nc1cc(C(F)(F)F)ccc1Cl
inactive: NCI-H23 lung 111% | NCI-H226 lung 109% | NCI-H322M lung 103% | HOP-62 NSCLC 105% | NCI-H460 lung 134% | HOP-92 NSCLC 104% | A549/ATCC NSCLC 106% | 786-0 renal 107% | COLO 205 colon 121%

COC1OC(CO)C(OC)C(O)C1O (configuration not stated)
inactive: NCI-H23 lung 105% | NCI-H226 lung 102% | NCI-H322M lung 99.9% | HOP-62 NSCLC 102% | NCI-H460 lung 97.4% | HOP-92 NSCLC 111% | A549/ATCC NSCLC 103% | 786-0 renal 101% | COLO 205 colon 113%

O=S(=O)(OCCOS(=O)(=O)c1ccccc1)c1ccccc1
inactive: NCI-H23 lung 95% | NCI-H226 lung 87.6% | NCI-H322M lung 97.6% | HOP-62 NSCLC 94.9% | NCI-H460 lung 97.6% | HOP-92 NSCLC 99.5% | A549/ATCC NSCLC 93.3% | 786-0 renal 93.5% | COLO 205 colon 112%

CCCCCC(=O)OCCC1CCCCC1
inactive: NCI-H23 lung 96.2% | NCI-H226 lung 101% | NCI-H322M lung 99.9% | HOP-62 NSCLC 98.6% | NCI-H460 lung 105% | HOP-92 NSCLC 70% | A549/ATCC NSCLC 98.4% | 786-0 renal 106% | COLO 205 colon 101%

CCOC(=O)/C(C#N)=C\c1c[nH]c2ccccc12
inactive: NCI-H23 lung 86.5% | NCI-H226 lung 79.8% | NCI-H322M lung 110% | HOP-62 NSCLC 80.7% | NCI-H460 lung 109% | HOP-92 NSCLC 81.6% | A549/ATCC NSCLC 105% | 786-0 renal 114% | COLO 205 colon 98.7%

COC(CCCl)c1ccc(Cl)cc1 (configuration not stated)
inactive: NCI-H23 lung 107% | NCI-H226 lung 101% | NCI-H322M lung 97.5% | HOP-62 NSCLC 114% | NCI-H460 lung 107% | HOP-92 NSCLC 121% | A549/ATCC NSCLC 95.4% | 786-0 renal 100% | COLO 205 colon 111%

CC(C)NC(=O)OCc1c(COC(=O)NC(C)C)c(-c2ccc(Cl)cc2)n2c1CCC2
inactive: NCI-H23 lung 36.5% | NCI-H226 lung 63% | NCI-H322M lung 62.8% | HOP-62 NSCLC 46.4% | NCI-H460 lung 24.6% | HOP-92 NSCLC 26.2% | A549/ATCC NSCLC 66.5% | 786-0 renal 36.4% | COLO 205 colon 57.2%

O=C(O)c1cccc(-n2ncc(Cl)c(Cl)c2=O)c1
inactive: NCI-H23 lung 107% | NCI-H226 lung 101% | NCI-H322M lung 117% | HOP-62 NSCLC 100% | NCI-H460 lung 101% | HOP-92 NSCLC 112% | A549/ATCC NSCLC 102% | 786-0 renal 109% | COLO 205 colon 117%
